Experimental data: PubChem BioAssay
The source made the active and inactive calls.

How the values were obtained:
[1] = target: Albumin (Bos taurus) (UniProt P02769); test: bovine serum albumin binders on microarray, profiling panel, artefact control for SMM control protein annotation, biochemical, small-molecule microarray, Alexa647 label, 635/667 nm fluorescence (AID 1118); settings: BSA-A647 binding, fluorescence 635 nm, higher = more signal;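 further: score merges 667 nm emission intensity and signal-to-noise per printed compound spot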
[2] = small-molecule microarray binders of probe aXIP, primary screen, biochemical, NeuroSMM set, 635/667 nm fluorescence (AID 1119); settings: higher = more signal, called active from +8 up or from −8 down;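 further: probe is the protein aXip251-270 applied at 1 µg/mL to compound-printed slides; binding of probe to printed compounds measured as 667 nm fluorescence plus signal to noise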
[3] = small-molecule binders of probe aNOTCH3, primary screen, biochemical, small-molecule microarray, 635/667 nm fluorescence (AID 1120); settings: higher = more signal;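 further: probe is a biotin-tagged antibody raised against NOTCH3 rather than NOTCH3 protein; score merges spot fluorescence near 667 nm with spot signal to noise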
[4] = small-molecule binders of probe aNOTCH2, primary screen, biochemical, small-molecule microarray, 635/667 nm fluorescence (AID 1121); settings: higher = more signal;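 further: score merges feature fluorescence read at 667 nm with its signal to noise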
[5] = target: Carbonic anhydrase 2 (Homo sapiens) (UniProt P00918); test: CAII small-molecule binders, profiling panel, biochemical, small-molecule microarray, Alexa647-labelled CAII (AID 1122); settings: CAII-A647 binding fluorescence, higher = more signal
[6] = COS7 lysate on small-molecule microarray, probe aHis, 635 nm (AID 1123); settings: COS7 cell lysate, fluorescence, higher = more signal;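 further: z-score combines 667nm fluorescence intensity with signal-to-noise per printed compound spot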
[7] = compound binding in COS7 lysate, probe aLAP1, primary screen, cell lysate, small-molecule microarray (AID 1124); settings: probe aLAP1, fluorescence, higher = more signal;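 further: lysate comes from COS7 cells expressing LAP1 and is applied at 0.3 µg/mL; score merges spot fluorescence near 667 nm with signal-to-noise over triplicate slides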
[8] = system: Sam68 (KHDRBS1); test: Sam68 small-molecule binders, primary screen, biochemical, small-molecule microarray, 635 nm fluorescence (AID 1125); settings: small-molecule microarray binding, higher = more signal;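 further: score merges 667 nm channel intensity with signal to noise over triplicate slides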
[9] = system: Chordin-like protein 2 (CHRDL2); test: CHRDL2 small-molecule binders, primary screen, biochemical, small-molecule microarray, 635 nm fluorescence (AID 1126); settings: small-molecule microarray binding, fluorescence 635 nm; higher = more signal;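 further: printed compound slides probed with Chrdl2 protein at 4 µg/mL for 1 h at 4 C; score merges 667 nm emission intensity with signal to noise over three replicate slides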
[10] = target: Concanavalin-A (Canavalia ensiformis) (UniProt P02866); test: ConA small-molecule binders, primary screen, artefact control for SMM control protein annotation, biochemical, small-molecule microarray, Alexa647 label, 635 nm (AID 1127); settings: ConA-A647 binding fluorescence, higher = more signal;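 further: z combines 667 nm emission intensity with signal-to-noise across three replicate slides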
Concanavalin-A (Canavalia ensiformis), sequence (P02866 whole entry, looked up): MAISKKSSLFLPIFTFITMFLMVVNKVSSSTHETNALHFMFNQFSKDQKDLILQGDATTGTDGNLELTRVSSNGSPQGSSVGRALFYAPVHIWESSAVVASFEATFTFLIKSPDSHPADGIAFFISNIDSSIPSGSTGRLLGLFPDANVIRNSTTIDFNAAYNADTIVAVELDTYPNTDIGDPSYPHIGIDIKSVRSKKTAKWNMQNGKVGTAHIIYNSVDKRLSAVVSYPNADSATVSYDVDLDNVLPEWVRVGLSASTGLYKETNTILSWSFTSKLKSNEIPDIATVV

Albumin (Bos taurus), sequence (P02769 whole entry, looked up): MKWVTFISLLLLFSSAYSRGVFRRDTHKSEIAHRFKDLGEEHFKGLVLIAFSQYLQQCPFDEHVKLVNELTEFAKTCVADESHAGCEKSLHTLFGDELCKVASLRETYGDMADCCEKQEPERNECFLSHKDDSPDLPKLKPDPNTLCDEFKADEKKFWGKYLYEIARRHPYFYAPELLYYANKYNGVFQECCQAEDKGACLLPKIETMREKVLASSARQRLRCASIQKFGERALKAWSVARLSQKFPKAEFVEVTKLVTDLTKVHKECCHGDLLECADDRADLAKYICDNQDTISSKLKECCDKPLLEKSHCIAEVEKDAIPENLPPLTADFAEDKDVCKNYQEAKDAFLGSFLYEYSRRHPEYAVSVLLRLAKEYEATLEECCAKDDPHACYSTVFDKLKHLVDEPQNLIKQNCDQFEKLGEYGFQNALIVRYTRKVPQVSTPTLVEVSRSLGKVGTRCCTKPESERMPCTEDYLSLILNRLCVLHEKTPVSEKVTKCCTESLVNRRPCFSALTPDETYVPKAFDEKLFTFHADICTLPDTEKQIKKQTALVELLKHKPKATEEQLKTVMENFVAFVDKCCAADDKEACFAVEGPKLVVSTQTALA

SMILES | composite z-score [1] | composite Z-score [2] | composite z-score [3] | composite z-score [4] | composite z-score [5] | composite z-score [6] | composite z-score [7] | composite z-score [8] | composite z-score [9] | composite z-score [10]
CCCCCCCCCCC(O)C1C=CC2C(=O)N(C)C(=O)C2N1NC(=O)OC(C)(C)C (stereo not given) | 0.682 | 0.245 (inactive) | -0.0077 | -0.124 | 0.344 | 1.24 | -0.45 | 0.717 | -0.409 | 1.12
O[C@@H](Cc1ccccc1)[C@@H](/C=C/C1CC1)N(CC#Cc1ccccc1)Cc1cccc(Cl)c1 | -0.22 | 0.889 (inactive) | -0.376 | -0.117 | -0.245 | -0.359 | 0.0449 | -0.117 | -1.21 | -0.403
C=C(COC)C(=O)CC[C@@H](OC(=O)c1cccnc1)c1ccc(OCCO)cc1 | -0.283 | 0.517 (inactive) | 0.176 | 0.0362 | 0.751 | 1 | 0.211 | 0.629 | 1.12 | 0.388
COCCOC(=O)N1C(=O)[C@@]2(c3cc(C#CC4=CCCCC4)ccc31)[C@H](c1ccccc1OCCO)N1[C@H](c3ccccc3)[C@H](c3ccccc3)OC(=O)[C@H]1[C@@H]2C(=O)N1CCCCCCC1 | -0.0107 | 0.181 (inactive) | -0.582 | -0.26 | 0.592 | 2.23 | 0.22 | 1.34 | 0.323 | 0.592
CC(C)(C)N1CC=CC23O[C@@H]4C=CCOC(=O)[C@@H]4[C@H]2C(=O)N(CCCCCCO)[C@@H]3C1=O (stereo not given in full) | 0.277 | 0.395 (inactive) | -0.359 | -0.112 | 0.879 | -0.112 | 0.483 | -0.551 | -0.677 | -0.375
COc1ccc([Si](C)(C)[C@@H]2[C@@H](CC(=O)N(CCO)Cc3ccccc3)O[C@]3(C(=O)N(Cc4cccc(N5CCOC5=O)c4)c4ccccc43)[C@H]2C)cc1 | -0.256 | 1.28 (inactive) | -0.269 | -0.0993 | 0.596 | 1.22 | 0.766 | 1.3 | 0.647 | 1.08
OCCCC1=CC(c2ccc(CN3CCCC3)cc2)N(Cc2sc3ccccc3c2Cl)CC1 (stereo not given) | -0.38 | -0.404 (inactive) | 0.191 | -0.0293 | 0.483 | 0.504 | -0.456 | 0.982 | 0.608 | 0.913
C=CCOC(=O)[C@H]1[C@@H]2C(=O)O[C@@H](c3ccccc3)[C@@H](c3ccccc3)N2[C@@H](c2ccc(OCCOC(=O)[C@@H]3C[C@@H]4C(=O)N[C@@H](CCCCNC(C)=O)C(=O)N4[C@@H]3c3ccc(O)cc3)cc2)[C@]12C(=O)Nc1ccc(I)cc12 | -0.689 | 1.53 (inactive) | 0.108 | 0.0083 | 0.631 | 1.69 | 0.719 | 1.29 | 1.01 | 0.764
O=C(NCC(F)(F)F)[C@@H]1c2ccccc2C(=O)N(Cc2cc(F)cc(C(F)(F)F)c2)[C@H]1c1ccc(CO)cc1 | -0.463 | 0.57 (inactive) | -0.355 | -0.0644 | 0.295 | 0.837 | -0.0879 | -0.639 | -1.11 | -0.236
CN1C(=O)C2C=CC(C(O)COCc3ccccc3)N(N(c3ccccc3)c3ccccc3)C2C1=O (stereo not given) | 0.319 | 0.453 (inactive) | 0.227 | -0.0173 | 0.412 | 1.62 | 0.0687 | 1.05 | -0.571 | 0.671
CO[C@H]1O[C@H](CO)[C@@H](OC(=O)Nc2ccc3c(c2)OCO3)[C@H](OC(=O)c2cc3ccccc3[nH]2)[C@H]1OC(=O)c1cc2ccccc2[nH]1 | 0.429 | 0.993 (inactive) | -0.0932 | -0.0875 | 0.402 | -0.0481 | 0.0757 | 0.12 | 0.725 | -0.391
COC(=O)c1c(CC[C@@H](CO)NC(=O)N[C@H](Cn2cc(C3(O)CCCCC3)nn2)C(C)C)oc(C(C)=O)c1C(=O)OC | -0.471 | 0.183 (inactive) | 0.0282 | -0.0878 | 0.209 | 0.32 | -0.0003 | 1.14 | 0.513 | 1.16
CC(C)(C)OC(=O)CC[C@@]1(C(=O)NCc2ccccc2)N=C(c2ccc(OCCCO)cc2)O[C@@H]1c1ccccc1N=[N+]=[N-] | 0.952 | 0.399 (inactive) | 0.66 | 0.115 | 0.73 | 2.97 | 0.935 | 1.29 | 0.134 | 1.04
COc1cc(OC)c(C(O)C2C=CC3C(=O)N(c4ccccc4)C(=O)C3N2Nc2ccccc2)cc1Br (stereo not given) | 0.911 | -0.565 (inactive) | 0.245 | -0.117 | 0.457 | 1.33 | 0.468 | 1.19 | -1.07 | 1.1
COC(=O)c1nc2oc1CC[C@@H](CO)NC(=O)N(C)Cc1cnnn1C[C@H](Cc1ccccc1)NC2=O | 0.771 | 0.15 (inactive) | -0.182 | -0.167 | 0.853 | 0.205 | 0.321 | -0.0671 | -0.873 | -0.343
O=C1C2C=CC(C(O)c3ccc(Br)cc3)N(Nc3ccccc3F)C2C(=O)N1c1ccccc1 (stereo not given) | 0.826 | 0.0051 (inactive) | -0.038 | -0.126 | 0.762 | 1.58 | 0.358 | 0.68 | 0.0957 | 0.667

SMILES | composite z-score [1] | composite Z-score [2] | composite z-score [3] | composite z-score [4] | composite z-score [5] | composite z-score [6] | composite z-score [7] | composite z-score [8] | composite z-score [9] | composite z-score [10]
O=C1NC(=O)C2C1C=CC(C(O)c1cccc3ccccc13)N2Nc1ccc(Cl)cc1Cl (stereo not given) | 0.205 | -0.288 (inactive) | 0.0496 | 0.0915 | 0.358 | 2.12 | 0.818 | 0.762 | -0.155 | 1.07
COCCCNC(=O)[C@]1(CCS(=O)(=O)c2ccccc2)N=C(c2ccc(OCCCO)cc2)O[C@@H]1c1ccccc1CN=[N+]=[N-] | 1.05 | 0.0933 (inactive) | 0.271 | 0.228 | 0.735 | 2.79 | 0.295 | 1.3 | -0.79 | 1.24
COc1ccc([Si](C)(C)[C@@H]2[C@@H](CC(=O)N3Cc4ccccc4C[C@H]3CO)O[C@]3(C(=O)N(C)c4ccccc43)[C@H]2C)cc1 | 0.63 | 1.22 (inactive) | 0.215 | 0.014 | 0.723 | 0.475 | -0.0284 | 1.3 | 1.13 | 1.17
C=CCC(OC(C)=O)[C@@H]1[C@@H](N(Cc2ccc(-c3cccc(C(F)(F)F)c3)o2)C(=O)c2ccc(-c3ccccc3)cc2)c2cc(OCCCO)ccc2N1C(=O)c1ccc2ccccc2n1 (stereo not given in full) | -0.267 | -0.219 (inactive) | -0.0077 | 0.357 | -0.232 | 0.266 | -0.154 | -0.734 | 0.198 | -0.458
COc1ccccc1CN1C(=O)c2ccccc2[C@](Cc2ccccc2I)(C(=O)NCC(F)(F)F)[C@@H]1c1ccc(CO)cc1 | 0.832 | -0.46 (inactive) | 0.073 | -0.057 | 0.824 | 1.95 | 0.311 | 1.29 | -1.12 | 1.15
C[C@H]1NC(=O)[C@@]23C(=O)N[C@@H](Cc4ccccc4)C2[C@H](C)[C@@]2(C)O[C@H]2C3/C=C/C/C=C\CNC(=O)[C@H](Cc2ccccc2)NC1=O (stereo not given in full) | -0.474 | -0.721 (inactive) | -0.145 | -0.127 | 0.281 | 0.205 | 0.0898 | 0.127 | 0.636 | 0.501
CC1CC/C=C\[C@H]2OC34C=CCN(C(C)C)C(=O)[C@H]3N(CCCCCCO)C(=O)[C@@H]4C2C(=O)O1 (stereo not given in full) | -0.0272 | -0.416 (inactive) | -0.268 | -0.145 | 0.889 | -0.63 | -0.0532 | -1.83 | -0.607 | -0.594
COc1ccccc1CN1C(=O)c2ccccc2[C@@]2(Cc3ccccc3N(CC(F)(F)F)C2=O)[C@@H]1c1ccc(CO)cc1 | -0.826 | -0.137 (inactive) | -0.251 | 0.156 | 0.757 | 0.384 | 2.4 | 0.707 | 1.03 | 0.331
C=C(C(=O)CC[C@@H](OC(C)=O)c1ccc(CO)o1)C(C)C | -0.307 | 1.58 (inactive) | 0.706 | -0.0911 | 0.846 | 0.445 | 0.119 | 0.285 | 0.8 | 0.771
COc1ccc([Si](C)(C)[C@H]2[C@H](CC(=O)N(CCO)Cc3ccccc3)O[C@@]3(C(=O)N(Cc4cccc(N5CCOC5=O)c4)c4ccccc43)[C@@H]2C)cc1 | -0.255 | 0.897 (inactive) | -0.0288 | -0.104 | 0.591 | 1.1 | 0.735 | 1.3 | 0.623 | 0.995
CCCCCCc1nc(C2CC2)cc2c1[Si](C(C)C)(C(C)C)OC2 | -0.858 | 0.289 (inactive) | -0.197 | -0.176 | -0.513 | -0.535 | -0.0031 | -0.826 | -0.463 | -0.334
CC(C)(C)OC(=O)CC[C@]1(C(=O)NCc2ccccc2)N=C(c2ccc(OCCCO)cc2)O[C@H]1c1ccccc1CN=[N+]=[N-] | 0.75 | -1 (inactive) | 0.526 | -0.127 | 0.68 | 2.45 | 0.583 | 1.3 | -0.0873 | 0.769
NCCCCCCNC(=O)[C@@H]1C[C@@H]2C(=O)N[C@@H](CCCCN)C(=O)N2[C@@H]1c1cccc(OCCO)c1 | -0.907 | 2.87 (inactive) | 0.645 | 0.163 | 0.584 | -0.191 | 0.767 | 1.2 | 1.05 | 0.718
N#Cc1ccc(NN2C(C(O)c3ccc(F)cc3)C=CC3C(=O)N(c4ccccc4)C(=O)C32)cc1 (stereo not given) | 0.824 | 0.383 (inactive) | -0.16 | -0.138 | 0.318 | 2.59 | 0.905 | -0.306 | -1.55 | 0.536
O=C(NCc1ccccc1)[C@@H]1c2ccccc2C(=O)N(Cc2ccccc2C(F)(F)F)[C@H]1c1ccc(CO)cc1 | -0.0228 | -0.683 (inactive) | -0.232 | -0.13 | 0.759 | 0.829 | 2.63 | 0.227 | -1.2 | 0.612
COC(=O)[C@@]1(Cc2ccccc2)[C@H]2c3cc(C(=O)N(C)C)n(CCc4ccc(O)c(OC)c4)c3C[C@H]2CN1C(=O)c1ccccc1 | 0.374 | -0.372 (inactive) | 0.742 | 0.401 | 0.126 | 0.316 | 0.638 | 0.169 | 0.314 | 0.151
